Screening results as filed in PubChem.
Only some compounds are listed: those with a hit (about 7.7% of all), similar ones and a draw of the others.
Sm TGR inh = inhibitors of Schistosoma mansoni thioredoxin glutathione reductase; Q962Y6; purified TGR, DTNB reduction, TNB absorbance 405 nm; Potency, µM (titrated, usually from 114 µM), hits mostly inhibitors; 3% of 360,000 active; note: nearly all actives have a fitted effect of over 60% in size
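TGR 20 nM + NADPH 100 uM (dispensed conc.), cpd preinc 15 min RT; start with NADPH (500 uM addition) then DTNB (15 mM addition). Kinetic TNB absorbance, 405 nm filter. Four-parameter Hill fit across titration.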
HCMV antiviral = human cytomegalovirus inhibition; AID 1259415; 4.5% of 410,000 active; HFF cells, HCMV-luciferase reporter, 72 h; stronger effect = lower value; activity change, negative = inhibition, % at 57.5 µM; in the data active = activity change below about -60%; inconclusive = no clear call, values can overlap the other calls; inactive = above about -39%
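Two compound doses tested in HFFs infected with HCMV-luciferase, MOI 1 PFU/cell, 72 h at 37C. Lysate luminescence read with OneGlo; data normalized against buffer-only and 10uM Salinomycin inhibitor controls.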
Giardia FBPA inh = Giardia lamblia aldolase inhibition. A8B2U2. purified Giardia FBPA. Potency, µM (doses to about 59.6 µM), hits mostly inhibitors. 0.71% of 290,000 active. AID 2451; note: nearly all actives have a fitted effect of over 55% in size
Target sequence (A8B2U2 whole entry, looked up): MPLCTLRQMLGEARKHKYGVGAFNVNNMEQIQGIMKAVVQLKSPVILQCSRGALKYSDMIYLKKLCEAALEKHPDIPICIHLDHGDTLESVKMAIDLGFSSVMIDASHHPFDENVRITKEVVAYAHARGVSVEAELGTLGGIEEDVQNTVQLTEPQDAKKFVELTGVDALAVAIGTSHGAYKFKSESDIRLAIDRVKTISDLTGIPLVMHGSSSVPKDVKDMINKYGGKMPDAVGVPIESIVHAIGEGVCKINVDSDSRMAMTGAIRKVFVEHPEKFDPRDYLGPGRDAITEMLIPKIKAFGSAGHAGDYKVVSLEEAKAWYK
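40 nM FBPA preincubated 10 min at RT with compound (up to 57.5 uM final), then substrate plus GAPDH/TPI/NAD/arsenate coupling and diaphorase/resazurin added. Fluorescence read after 20 min at RT, 525/598 nm.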
RE007 growth inh = less growth of the S. pombe RE007 Vpr strain. Potency, µM (series often up to 92.2 µM), hits mostly inhibitors. S. pombe RE007 Vpr strain, BacTiter-Glo ATP luminescence, 24 h. 0.21% of 360,000 active; active = well fitted falling curve with a large enough effect; inconclusive = small, poorly fitted or top-dose-only effect; inactive = no such curve, though single readings can be large or run the other way; note: nearly all actives have a fitted effect of over 50% in size
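Fission yeast RE007 carrying one integrated HIV-1 vpr copy, seeded at OD 0.01 in PMG+AL medium with 23 nL pinned compound. Grown 24 h at 30 degrees; viability read by BacTiter-Glo luminescence after 5 min.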
FMDV antiviral = foot and mouth disease virus antiviral activity. FMDV antiviral cell-based qHTS. 1.2% of 410,000 active. Potency, µM (titrated, usually from 57.9 µM), hits mostly inhibitors; calls by dose curve; tested in HEK293T cells; note: read-out not given here; nearly all actives have a fitted effect of over 45% in size
TbPYK inhibitor = blocks Trypanosoma brucei pyruvate kinase; Q57TT1; TbPYK enzyme, Kinase-Glo Plus ATP luminescence, 45 min; Potency, µM (top dose mostly 76.8 µM), most hits filed as inhibitors; 0.12% of 410,000 active; note: nearly all actives have a fitted effect of over 50% in size
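Enzyme and substrate buffer are dispensed first and compound is pin-transferred. ADP at 130 uM final then starts the reaction, which runs 45 min at room temperature. Detection reagent is added for 10 min before luminescence is imaged.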
Hits are given with their value; - = inactive; ? = inconclusive; . = not tested or not shown; [ ] = remark or other dose. Unless noted, calls come from the whole dose curve; as a rule, active = well fitted curve in the direction sought with a large enough effect; inconclusive = small, poorly fitted or top-dose-only effect, or another doubt; inactive = no such curve, though single readings can be large; an effect the other way counts as inactive or inconclusive.

SMILES	Sm TGR inh	HCMV antiviral	Giardia FBPA inh	RE007 growth inh	FMDV antiviral	TbPYK inhibitor
CCN1C/C(=C/c2ccc(OC)c(O)c2)C(=O)/C(=C/c2ccc(OC)c(O)c2)C1	-	-102.9	-	-	-	-
CC(C)n1c(NCCO)nc2ccccc21	-	-	-	-	-	-
C=CCc1cccc(/C=N/NC(=O)CNc2ccccc2OC)c1O	-	-97.7	-	-	-	-
Cc1ccc(-n2c(C)cc(C(=O)OCC(=O)N(CC(C)C)C3CCS(=O)(=O)C3)c2C)cc1 (centres undefined)	-	-	-	-	-	-
Cc1cc(C(=O)NC2CCCc3c2cnn3-c2ccc(C)c(C)c2)n(C)n1 (centres undefined)	-	-99	.	-	?	-
CCOc1ccc(NC(=O)c2ccc(NC(=O)N3CCSc4ncccc43)cc2)cc1	-	?	.	.	31.6µM	-[15.4 µM]
Cc1ccc(S(=O)(=O)N[C@@H](Cc2ccccc2)C(=O)CCl)cc1	11µM	-	-	-	32µM	-
Cc1cc(C)nc(/N=C(\N)Nc2ccccc2-c2ccccc2)n1	-	?	?	-	17.8µM	-
O=C(CC1(O)C(=O)Nc2ccccc21)c1ccc(-n2cccc2)cc1 (centres undefined)	50µM	-	-	-	-	-
COc1ccc(C(=O)N/N=C\C(C)=C\c2ccccc2)cc1OC	.	-	.	-	-	-
CC(C)(C)N1C(=O)NC(=O)/C(=C\c2ccc3c(c2)CCN3CCCCl)C1=O	?	-	-	-	-	-
Fc1ccc(NC(=S)Nc2cc(Cl)ccc2Cl)cc1	.	-	-	-	-	-
CN(C)CCCNc1cc(O)c2ncccc2c1	-	-77.6	.	.	?	-
CCOc1ccc(-n2cc(-c3ccccc3)c3c(NCc4ccc(F)cc4)ncnc32)cc1	79.4µM	-	.	.	-	-
CCOc1ccc(CCNC(=O)c2cc(C)nc3c2c(C)nn3-c2cccc(F)c2)cc1	-	-	.	.	-	-
O=C(Nc1ccccc1N1CCCCC1)c1ccc(Cl)c([N+](=O)[O-])c1	-	-	-	-	?	-
Cc1ccc(NC(=O)C2CCN(S(=O)(=O)c3ccc4c(c3)CCCN4C(=O)C3CCC3)CC2)cc1	-	-	.	.	-	-
Cc1cccc(C)c1NC(=O)CN(C)C(=O)C1CCN(c2ncnc3sc(C)c(C)c23)CC1	-	?	.	-	?	-
O=C(c1ccco1)N1CCN(C(=O)c2ccc(Cn3cc(Br)cn3)o2)CC1	40µM	-	-	-	-	-
O=[N+]([O-])c1c(Nc2ccccc2O)cc(N2CCOCC2)c2nonc12	-	?	-	-	-	-
CCOC(=O)c1c2c(n(Cc3ccccc3)c1C)C(=O)C(=O)c1ccccc1-2	.	-	.	-	20µM	-
Cc1ccc(CN=c2c([N+](=O)[O-])nn(-c3ccc4c(c3)OCCO4)n2O)cc1	-	-	-	-	-	-
O=C(CCC(=O)N1CCCCC1)Nc1nnc(C2CCCCC2)s1	-	-	.	-	-	-
CC(C)(C)c1cc(/C=N/NC(=O)Cc2nc3ccccc3[nH]2)cc(C(C)(C)C)c1O	?	-79	-	-	-	-
COC(=O)c1ccc(Nc2nccc3[nH]c(-c4cccc(C(F)(F)F)c4)cc23)cc1	.	-	.	.	.	.
SMILES	Sm TGR inh	HCMV antiviral	Giardia FBPA inh	RE007 growth inh	FMDV antiviral	TbPYK inhibitor
COc1ccc(C(=O)NC(c2ccc(Cl)cc2)c2cc(Cl)c3cccnc3c2O)cc1 (centres undefined)	-	-	.	.	-	-
O=[N+]([O-])c1cc([N+](=O)[O-])c2nonc2c1Nc1ccc(O)cc1	32µM	-	-	-	-	-
Cc1ccc2oc(=O)c(/C=C(\O)C(C)(C)C)nc2c1	-	-	-	-	-	-
CN(C[C@H](Cc1ccccc1)N(C[C@H](Cc1cccc2ccccc12)N(CCc1ccccc1)N=O)N=O)N=O	35µM	-	-	-	-	-
CCOc1cccc(C(=O)c2ccc(O)c(O)c2O)c1	.	.	20µM	.	-	.
CC(=O)N1CCc2cc(Br)cc(S(=O)(=O)NCCCN(C)Cc3ccccc3)c21	-	?	-	-	-	-
Cc1ccc(S(=O)(=O)NCC(=O)N(CC(=O)NCc2ccco2)Cc2ccccc2)cc1	-	-	.	-	-	-
O=C(Cn1c(=O)n(Cc2ccc(F)cc2)c(=O)c2sc3ccccc3c21)NCc1ccccc1Cl	-	-	.	.	-	-
COc1ccc2c(c1)c(C(=O)O)c(C)n2-c1ccc(Cl)cc1	-	-62.9	-	-	-	-
NC(CC(=O)NC(c1ccccc1)(c1ccccc1)c1ccccc1)C(=O)O (centres undefined)	-	-69.3	-	-	-	-
CC1(C)OC2C[C@](O)(C(N)=O)C[C@H](O)[C@H]2O1 (some centres undefined)	.	.	-	.	-	.
Cc1ccc(C2NC(=O)c3n[nH]c(C)c32)cc1 (centres undefined)	.	-	.	.	.	.
CCCC(=O)NC(c1cccs1)c1cc(Cl)c2cccnc2c1O (centres undefined)	-	-114.1	-	-	-	-
CC(C)[C@H](NC(=O)CCCn1nnc2ccccc2c1=O)C(=O)O	40µM	-	-	-	-	-
COc1ccc(NS(=O)(=O)c2cccc(NC(=O)C34CCC(CC3)C4)c2)cc1	-	-64	-	-	-	-
C=C1C(=O)C23CCC4C(C)(C(=O)OC)CCCC4(C)C2CCC1(O)C3 (centres undefined)	.	-98.6	.	-	3.55µM	?
Cc1ccc(-n2c(Cc3ccccc3)n[nH]c2=S)c(C)c1	-	-	-	-	-	10µM
CCOC(=O)c1c(C)[nH]c(C)c1S(=O)(=O)N1CCCC(C(=O)NCc2cccc(C)c2)C1 (centres undefined)	-	-	.	.	-	-
CN(CCc1ccccc1)C(=O)c1ccc(NC(=O)Cc2ccc(NC(=O)C3CCCN(C(=O)c4ccccc4)C3)cc2)cc1 (centres undefined)	.	-76.0	.	-	?	-
CCN(CC)CCC(c1ccc(N(C)C)cc1)c1c(OC)cc(OC)c2c(C)cc(=O)oc12 (centres undefined)	.	.	-	.	.	.
CCn1c(=O)c2cc(C(=O)NCCCN3CCC(C)CC3)sc2c2ccccc21	-	-76	.	.	-	-
CS(=O)(=O)c1ncc(Cl)c(C(=O)Nc2c(C(=O)c3ccc(Cl)cc3)oc3ccccc23)n1	-	-	.	.	-	-
CC(=Nc1ccccc1N)c1c(C)cc(=O)n(O)c1O	.	.	15.8µM	.	-	.
O=C(C1CCC1)N1CC(=O)N2[C@H](CO)[C@@H](c3ccc(Br)cc3)[C@@H]2C1	.	-	.	.	.	.
Cc1ccc(NC(=O)CCc2nc3cccnc3n2-c2ccccc2)cc1	-	-	.	.	-	-
